The panel holds about 83,000 compounds, 20% with a hit somewhere; the sample as a whole holds those more often.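 Activity criterion: percent growth below 10, measured after cells in 96-well plates were exposed to a single compound concentration for 48 hours.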 Activity calls are given as the source filed them.

One experiment concerns UO-31 renal. Kind of experiment: NCI-60 one-dose screen, 48 h (100 = growth as untreated, 0 = no growth, -100 = all killed). The conditions noted are these: 10 µM unless noted.
In the case of `CC(=O)OC[C@H]1OC(Sc2sc(C(=O)c3ccc(C)cc3)c(N)c2-c2nc3ccccc3s2)[C@H](OC(C)=O)[C@@H](OC(C)=O)[C@@H]1OC(C)=O` (stereo partly specified), the growth is 25.7% (inactive).
For the compound `COC1=C(C)C(=O)c2c(c(CCCl)c3n2CCC3O)C1=O` (stereo unspecified), the growth was -60.4% (active).
Regarding `Oc1ccc(C#CCOc2ccccc2)cc1CNCCN(Cc1ccccn1)Cc1ccccn1`, the growth was -2.48% (active).
For the compound `CCc1nnc(NC(=O)c2nnn(-c3ccccc3)c2-c2ccco2)s1`, the growth was 87.4% (inactive).
Still for that read-out and setting: the figure for `CNc1nc2c(s1)C(c1cccc(F)c1)CC(=O)N2` (stereo unspecified) is 84.6% (inactive).
Turning to `CC(=O)O.CN1[CH-]N(Cc2ccc(C#N)cc2)c2ccccc21.[Ag+]`, the growth was 97.4% (inactive).
Same read-out and setting: under `O=C(Nc1ccc(F)cc1F)c1cc(F)ccc1O` stands -16.1% (active).
In the case of `CCc1ccc(Oc2c(-c3ccc(OCc4ccc(Cl)cc4)cc3O)nn(C)c2C(F)(F)F)cc1`, the growth was -22.9% (active).
For `CCC(=O)Nc1ccc(-c2nc(-c3cccc(OC)c3)c(-c3ccnc(Br)c3)[nH]2)cc1`, the growth was 53.9% (inactive).
The same measure, in the same setting: the figure for `CC/C=C\C[C@@H](O)C/C=C1/C(=O)C=C[C@H]1C/C=C\CCCC(=O)OC` is 16.9% (inactive).
Regarding `CC(=O)CC(c1ccccc1)c1c(C)[nH]c2ccccc12` (stereo unspecified), the growth is 72.6% (inactive).
For the compound `Cc1nc2cnc(N)c(C#Cc3cncc(C(=O)Nc4ccc(CN5CCN(C)CC5)c(C(F)(F)F)c4)c3)c2nc1C`, the growth was 2.11% (active).
Still for that read-out and setting: under `COc1ccn2c(C(C)=O)cc(C(=O)c3ccc4c(c3)Sc3ccccc3N4)c2c1` stands 28.3% (inactive); under `COC(=O)C(Cc1ccccc1)NC(=O)NC(=O)NC(=O)CI` (stereo unspecified), 34.7% (inactive); under `O=C1CCC(C(=O)NCCNCCNC(=O)C2CCC(=O)N2)N1` (stereo unspecified), 96.5% (inactive).
Same read-out and setting: under `C(=N/Nc1ncnc2nc[nH]c12)/c1ccccn1` stands 3.16% (active); under `CCCCCCCCCCCCCCCCCCOc1ccc(CC(=O)OCC[N+](C)(C)C)cc1`, 101% (inactive).
`COc1ccc([C@H]2c3cc(OC)c(OC)cc3C=C(C=O)C2CO)cc1OC` (stereo partly specified): the growth was 68.4% (inactive).
Regarding `Cc1nn(-c2ccccc2)c(-n2ccnc2)c1/C=N/Nc1nc(-c2ccc(Cl)c(Cl)c2)cs1`, the growth was 49.6% (inactive).
Same read-out and setting: under `Cc1ccc2c(n1)C(=O)C(Cl)=C(Nc1ccccc1C(C)C)C2=O` stands 57% (inactive).
With `Cc1cccc2c3c(sc12)C(c1ccc(Cl)cc1)C(C#N)=C(/N=C/c1ccc(Cl)cc1)O3` (stereo unspecified), the growth is 37.9% (inactive).
Take `Cc1ncc(C(=O)Nc2ccc(CN3CCN(C)CC3)c(C(F)(F)F)c2)cc1C#Cc1ccc(N)nc1`: the growth is -27% (active).
Still for that read-out and setting: under `COc1ccc(CN2c3ccccc3Sc3ccccc32)c(F)c1` stands 43% (inactive); under `COc1ccc(-c2ncnc3c2ncn3CC#CCCl)cc1`, -86.7% (active); under `COc1ccc(C(=O)C[C@]2(O)C(=O)Nc3c(Cl)ccc(Cl)c32)cc1`, 46.8% (inactive).
With `c1ccc2c(-c3nc(-c4c[nH]c5ccncc45)cs3)c[nH]c2c1`, the growth is 44.4% (inactive).
Same read-out and setting: under `COc1cc(C(=O)/C=C/c2c(Cl)nc3sccn23)cc(OC)c1OC` stands 60.4% (inactive); under `COc1ccc(-c2cc(-c3ccc(Cl)cc3)c(C#N)c(=O)n2CCCCCC(=O)Nc2ccccc2N)cc1`, 43% (inactive).
Turning to `COc1cccc(/C=C2\C=C(c3ccccc3)N(Cc3ccccc3)C2=O)c1`, the growth is 41.2% (inactive).
Still for that read-out and setting: under `COc1ccc(N2C(=O)C(Oc3ccccc3)C2c2ccc(C)cc2)cc1` (stereo unspecified) stands 91.9% (inactive).
On the same count and under the same terms, under `O=[N+]([O-])c1ccc(Cl)c(-c2cc(CCCCO)on2)c1` stands 86% (inactive).
Turning to `COc1cccc2nc3n(c12)C(c1c(F)cccc1F)SC3` (stereo unspecified), the growth is 77.6% (inactive).
Same read-out and setting: the figure for `Cc1ccc(S(=O)(=O)N/N=C/C2(c3ccccc3)CC2)cc1` is 93.2% (inactive).

A further experiment deals with TK-10 renal. Described as above. The note with it: 10 µM unless noted.
As to `CC(=O)OC[C@H]1OC(Sc2sc(C(=O)c3ccc(C)cc3)c(N)c2-c2nc3ccccc3s2)[C@H](OC(C)=O)[C@@H](OC(C)=O)[C@@H]1OC(C)=O` (stereo partly specified), the growth is 99.3% (inactive).
On the same count and under the same terms, the figure for `COC1=C(C)C(=O)c2c(c(CCCl)c3n2CCC3O)C1=O` (stereo unspecified) is -35.2% (active); for `Oc1ccc(C#CCOc2ccccc2)cc1CNCCN(Cc1ccccn1)Cc1ccccn1` it is 26.2% (inactive); for `CCc1nnc(NC(=O)c2nnn(-c3ccccc3)c2-c2ccco2)s1` it is 115% (inactive).
`CNc1nc2c(s1)C(c1cccc(F)c1)CC(=O)N2` (stereo unspecified): the growth is 105% (inactive).
Same read-out and setting: the figure for `CC(=O)O.CN1[CH-]N(Cc2ccc(C#N)cc2)c2ccccc21.[Ag+]` is 103% (inactive); for `O=C(Nc1ccc(F)cc1F)c1cc(F)ccc1O` it is 22.9% (inactive); for `CCc1ccc(Oc2c(-c3ccc(OCc4ccc(Cl)cc4)cc3O)nn(C)c2C(F)(F)F)cc1` it is -1.88% (active).
Same read-out and setting: the figure for `CCC(=O)Nc1ccc(-c2nc(-c3cccc(OC)c3)c(-c3ccnc(Br)c3)[nH]2)cc1` is 90.4% (inactive).
The same measure, in the same setting: under `CC/C=C\C[C@@H](O)C/C=C1/C(=O)C=C[C@H]1C/C=C\CCCC(=O)OC` stands 31.1% (inactive); under `CC(=O)CC(c1ccccc1)c1c(C)[nH]c2ccccc12` (stereo unspecified), 117% (inactive).
For `Cc1nc2cnc(N)c(C#Cc3cncc(C(=O)Nc4ccc(CN5CCN(C)CC5)c(C(F)(F)F)c4)c3)c2nc1C`, the growth is 4.77% (active).
Regarding `COc1ccc(-c2nc(NCCO)[nH]c(=O)c2C#N)cc1`, the growth is 99.7% (inactive).
As for `COc1ccn2c(C(C)=O)cc(C(=O)c3ccc4c(c3)Sc3ccccc3N4)c2c1`, the growth is 29.6% (inactive).
Same read-out and setting: the figure for `COC(=O)C(Cc1ccccc1)NC(=O)NC(=O)NC(=O)CI` (stereo unspecified) is 75.9% (inactive); for `O=C1CCC(C(=O)NCCNCCNC(=O)C2CCC(=O)N2)N1` (stereo unspecified) it is 100% (inactive).
Consider `C(=N/Nc1ncnc2nc[nH]c12)/c1ccccn1`, for which the growth was 56.1% (inactive).
As for `CCCCCCCCCCCCCCCCCCOc1ccc(CC(=O)OCC[N+](C)(C)C)cc1`, the growth is 93.8% (inactive).
`COc1ccc([C@H]2c3cc(OC)c(OC)cc3C=C(C=O)C2CO)cc1OC` (stereo partly specified): the growth is 73.4% (inactive).
Regarding `Cc1nn(-c2ccccc2)c(-n2ccnc2)c1/C=N/Nc1nc(-c2ccc(Cl)c(Cl)c2)cs1`, the growth was 2.74% (active).
The same measure, in the same setting: under `Cc1ccc2c(n1)C(=O)C(Cl)=C(Nc1ccccc1C(C)C)C2=O` stands 165% (inactive); under `Cc1cccc2c3c(sc12)C(c1ccc(Cl)cc1)C(C#N)=C(/N=C/c1ccc(Cl)cc1)O3` (stereo unspecified), 74.8% (inactive).
With `Cc1ccc2c(-c3cc(-c4ccccc4)nc(N)c3C#N)cc(=O)oc2c1`, the growth is 101% (inactive).
In the case of `Cc1ncc(C(=O)Nc2ccc(CN3CCN(C)CC3)c(C(F)(F)F)c2)cc1C#Cc1ccc(N)nc1`, the growth is -28.2% (active).
Take `COc1ccc(CN2c3ccccc3Sc3ccccc32)c(F)c1`: the growth was 51.1% (inactive).
As for `COc1ccc(-c2ncnc3c2ncn3CC#CCCl)cc1`, the growth was 69.8% (inactive).
Regarding `COc1ccc(C(=O)C[C@]2(O)C(=O)Nc3c(Cl)ccc(Cl)c32)cc1`, the growth is 71.6% (inactive).
As for `c1ccc2c(-c3nc(-c4c[nH]c5ccncc45)cs3)c[nH]c2c1`, the growth was 56.4% (inactive).
Still for that read-out and setting: the figure for `C=CCNc1ccc2c3c(cccc13)C(=O)N(N1C(=O)c3cccc4cccc(c34)C1=O)C2=O` is 105% (inactive); for `N#Cc1c(-c2ccccc2)nc(SCC(=O)Nc2nc(-c3ccc(Cl)cc3)cs2)[nH]c1=O` it is 110% (inactive); for `COc1cc(C(=O)/C=C/c2c(Cl)nc3sccn23)cc(OC)c1OC` it is 106% (inactive).
Consider `COc1ccc(-c2cc(-c3ccc(Cl)cc3)c(C#N)c(=O)n2CCCCCC(=O)Nc2ccccc2N)cc1`, for which the growth was 78.3% (inactive).
Same read-out and setting: under `COc1cccc(/C=C2\C=C(c3ccccc3)N(Cc3ccccc3)C2=O)c1` stands 88.5% (inactive); under `CCOC(=O)c1cn2ncnc(Oc3ccc(NC(=O)NCCN(C)C)c(Cl)c3)c2c1C`, 105% (inactive).
The same measure, in the same setting: under `COc1ccc(N2C(=O)C(Oc3ccccc3)C2c2ccc(C)cc2)cc1` (stereo unspecified) stands 126% (inactive).
As to `O=[N+]([O-])c1ccc(Cl)c(-c2cc(CCCCO)on2)c1`, the growth was 119% (inactive).
Same read-out and setting: under `COc1cccc2nc3n(c12)C(c1c(F)cccc1F)SC3` (stereo unspecified) stands 115% (inactive); under `Cc1ccc(S(=O)(=O)N/N=C/C2(c3ccccc3)CC2)cc1`, 120% (inactive).

Source of the values: PubChem BioAssay (NCI).
